Measured values as given in PubChem BioAssay AID2391 (Southern Research Specialized Biocontainment Screening …, 2010).
In all, about 310,000 compounds went through this assay and about 410 (0.13%) were called active. Not shown: some 2% with an inconclusive outcome. How the calls were made is not given here. Not all results are given here. Potency and affinity values are given separately.

assay: inhibition of RSV-induced cytopathic effect – HEp-2 cells, primary 10 µM value included (AID 2391); settings: at 10 µM, stronger effect = higher value

CPE inhibition, inactive:
Cc1ccc(N2CC(C(=O)Nc3ccc(S(=O)(=O)N4CCOCC4)cc3)CC2=O)cc1 (stereo not drawn) -0.55%
COc1ccc(CCNC(C)=O)cc1 3.67%
CCOC(=O)C1(Cc2cccc(OC)c2)CCN(CCO)CC1 -1.67%
Cc1c(C(=O)N(C)Cc2cccc(F)c2)oc2c(Cl)cccc12 18%
COc1cc2c(-c3ccccc3O)nc3c(c(C)nn3-c3ccccc3)c2cc1OC 1.81%
COc1cc(-c2nc3c(c(C)nn3-c3ccccc3)c3cc(OC)c(OC)cc23)ccc1O 57.5%
Cc1ccc(Nc2nc(CSc3nnc(-c4ccncc4)n3C)cs2)cc1 1.07%
Cc1cc(C)n2nc(SCc3c(F)cccc3Cl)nc2n1 0.85%
CN(CCO)S(=O)(=O)c1ccc2c(c1)C(=NO)c1cc(S(=O)(=O)N(C)CCO)ccc1-2 -0.46%
CN(C)S(=O)(=O)c1ccc2c(c1)C(=NO)c1cc(S(=O)(=O)N(C)C)ccc1-2 2.67%
CCS(=O)(=O)N1CCN(c2ccccn2)CC1 -0.21%
Cn1nnnc1SCC(=O)N(C1CCCCC1)C1CCS(=O)(=O)C1 (stereo not drawn) -0.03%
CCC(=O)NCCc1nc2cc(NC(=O)Nc3ccccc3)ccc2n1C 1.28%
CC(NC(=O)c1ccc(F)cc1Cl)C1CC2CCC1C2 (stereo not drawn) 1.15%
COCc1cc(C)nc(SCC(=O)Nc2ccc(N3CCOCC3)cc2)c1C#N 1.56%
COCc1cc(C)nc(SCC(=O)Nc2cc(C(F)(F)F)ccc2N2CCOCC2)c1C#N 1.23%
CC(=O)CC(C)(C)n1nnc(-c2ccccc2)n1 1.03%
COc1ccc(CNC(=O)N2CCN(c3ccc(F)cc3)CC2)cc1 0.79%
Cn1c(SCc2ccccc2)nnc1-c1ccco1 3.37%
Nn1c(SCc2cccc3ccccc23)nnc1-c1ccco1 0.35%
Cc1ccc(SCCOCCN2CCOCC2)cc1 -1.12%
Cc1sc2nc(C3CC3)nc(SCC(=O)N3CCc4ccccc4C3)c2c1C 1.85%
Cc1sc2nc(C3CC3)nc(SCC(=O)N3CCCc4ccccc43)c2c1C 20.9%
Cc1sc2nc(C(C)C)nc(SCC(=O)N3c4ccccc4CC3C)c2c1C (stereo not drawn) 16.1%
CCc1nc(SCC(=O)N2CC(=O)Nc3ccccc32)c2c(C)c(C)sc2n1 0.22%
COc1ccccc1N=Nc1nc(-c2ccccc2)c(-c2ccccc2)[nH]1 12.4%
CC(C)CNC(=O)COC(=O)CNC(=O)c1cc(Cl)cc([N+](=O)[O-])c1 1.69%
COC(=O)C1=C(C)N(c2ccccc2)/C(=C/c2ccco2)C1=O 0.77%
CCc1ccc(NCCC(=O)c2ccc(Br)cc2)cc1 0.86%
CCS(=O)(=O)N1CCCC(C(=O)Oc2ccc(Br)cc2)C1 (stereo not drawn) -0.04%
O=C(O)c1cccc(NC(=O)c2cn(-c3ccccc3)nc2-c2ccc([N+](=O)[O-])cc2)c1 19%
COc1ccc(-c2oc(=O)c3cc(OC)c(OC)cc3c2/C=C/c2ccc(F)cc2)cc1 5.33%
COc1cc(OC)cc(-c2oc(=O)c3cc(OC)c(OC)cc3c2/C=C/c2ccc(F)cc2)c1 3.91%
Cc1cc(N(C(=O)c2ccco2)C(C(=O)NC2CCCCC2)c2ccccc2)ccc1-n1cnnn1 (stereo not drawn) 0.41%
CCN(CC)c1ccc(NC(=O)C(C)C)cc1 0.56%
COc1cccc(N2CCN(S(=O)(=O)c3c(C)[nH]c(C)c3C(=O)N3CCCCC3)CC2)c1 1.56%
Cc1[nH]c(C)c(S(=O)(=O)N2CCN(c3cccc(C(F)(F)F)c3)CC2)c1C(=O)N1CCCC1 2.4%
Cc1[nH]c(C)c(S(=O)(=O)N2CCN(c3ccccc3)CC2)c1C(=O)N1CCCCC1 0.61%
Cc1[nH]c(C)c(S(=O)(=O)N2CCN(c3cccc(Cl)c3)CC2)c1C(=O)N1CCCC1 0.18%
Cc1nc(SCC(=O)NCc2ccco2)c2c(=O)n(C)c(=O)n(CC(C)C)c2n1 1.51%
O=c1c2c(n3cnnc3n1C1CCCCC1)-c1ccccc1CC21CCCCC1 3.08%
O=C(CCn1nnc2ccccc2c1=O)N[C@@H](Cc1ccccc1)C(=O)O 2%
COc1ccc(OC)c(CN2CCN(C(=O)c3ccco3)CC2)c1 0.83%
CNC(=O)CN1C(=O)NC(Cc2c[nH]c3ccccc23)C1=O (stereo not drawn) 2.1%
CC(C)(C)OC(=O)CN1C(=O)NC(Cc2c[nH]c3ccccc23)C1=O (stereo not drawn) -0.27%
CC1CN(C(=O)/C=C/c2ccc(SC(F)F)cc2)CC(C)O1 (stereo not drawn) 1.82%
Cc1occc1-c1nnc(SCC(N)=O)n1Cc1ccccc1 1%
COC(=O)c1cccnc1NC(=S)NC1CCCCC1 0.64%
CC(C)OC(=O)c1ccc(Cn2nnc3ccccc3c2=O)cc1 12.4%
Cc1ccc(O)c(NC(=S)NC(=O)c2ccc(-c3ccc(Cl)cc3)o2)c1 -0.16%
Cc1ccc(O)c(NC(=S)NC(=O)CC(C)C)c1 0.23%
CC(C)(C)c1ccc(C2C(C(=O)c3ccco3)=C(O)C(=O)N2CC2CCCO2)cc1 (stereo not drawn) 8.05%
Cc1cccc2nc(Cn3c(=O)n(CCC(=O)NCc4ccco4)c(=O)c4sccc43)cc(=O)n12 10.2%
Cc1ccccc1Cn1c(=O)n(CCCC(=O)NCc2ccco2)c(=O)c2sccc21 3.02%
O=C(CCCn1c(=O)c2sccc2n(CC(=O)NCc2ccco2)c1=O)NCc1ccco1 -0.82%
O=C(CCn1c(=O)c2ccccc2n(Cc2cc(=O)n3ccccc3n2)c1=O)NCc1ccco1 64%
O=C(C1=C[C@@H](c2coc3ccccc3c2=O)C[C@@H](OCc2ccc(CO)cc2)O1)N1CCN(Cc2ccc3c(c2)OCO3)CC1 4.77%
COC(=O)c1cc(S(=O)(=O)NCCc2cccc(C)c2)cn1C 0.96%
COc1ccccc1CNC(=O)Cc1csc(NC(=O)Nc2ccccc2OC)n1 7.68%
CC(C)(C)c1csc(NC(=O)Nc2ccccc2)n1 17.7%
O=C(CCCCCNC(=O)N1CCn2c1nc1ccccc12)N[C@@H](Cc1ccccc1)C(=O)O 0.73%
Cc1ccc2c(Cl)cc(Cl)c(OCC(=O)Nc3ccc(C)c(S(=O)(=O)N(C)C)c3)c2n1 1.79%
CNC(=O)/C(C#N)=C/c1c(N2CCN(c3ccccc3)CC2)nc2c(C)cccn2c1=O 14.9%
CCN1CCN(c2nc3c(C)cccn3c(=O)c2/C=C(\C#N)C(=O)NC)CC1 2.17%
Cc1cccn2c(=O)c(/C=C(\C#N)C(=O)NCc3ccco3)c(N3CCOCC3)nc12 1.08%
Cc1cccn2c(=O)c(/C=C(\C#N)C(=O)NCc3ccco3)c(N3CCC(C(N)=O)CC3)nc12 2.25%
COC(=O)[C@H](CCSC)NC(=O)NCCc1ccccc1F 0.16%
CC1CCN(Cc2c(C(=O)N/N=C/c3ccc(OC(C)C)cc3)nnn2-c2nonc2N)CC1 3%
COc1ccc(C2C3=C(CC(C)(C)CC3=O)N(C)C3=C2C(=O)CC(C)(C)C3)cc1OC 4.11%
COC(=O)C1=C(N)Oc2cc(C)n(CCCn3ccnc3)c(=O)c2C1c1cccc(Cl)c1 (stereo not drawn) 1.81%
COc1ccc(-c2cc(C(=O)N3CCN(c4ncccn4)CC3)c3ccccc3n2)c(OC)c1 0.07%
CCOc1ccc(-c2cc(C(=O)N/N=C(\C)c3cccnc3)c3ccccc3n2)c(OCC)c1 0.9%
COc1ccc(-c2cc(C(=O)N3CCCCC3)c3ccccc3n2)cc1 0.19%
CCOc1ccc(-c2cc(C(=O)O)c3ccccc3n2)cc1 8.94%
O=C(N/N=C/c1ccc2c(c1)OCO2)c1cc(-c2ccccc2)nc2ccccc12 1.93%
O=C(N/N=C/c1ccc2c(c1)OCO2)c1cc(-c2ccccc2Cl)nc2ccccc12 4.7%
COc1ccc(CN(C)CC(=O)Nc2ccccc2C(F)(F)F)c(OC)c1 0.3%
CCOC(=O)C1CCCN(C(=O)c2cccc(S(=O)(=O)N(C)c3ccc(C)cc3)c2)C1 (stereo not drawn) 0.68%
Cc1cccc(/C=N/NC(=O)c2cccc(NC(=O)c3ccccc3)c2)n1 1.75%
CC1(C)CC(=O)C=C(NNC(=O)c2ccc(N)cc2)C1 1.88%
O=C(CN(C(=O)c1csnn1)c1cccc2c1CCCC2)NCc1ccc(F)cc1 1.67%
CCOC(=O)c1c(CN2CCOCC2)oc2ccc(OC(C)=O)cc12 2.6%
COc1ccc(OCc2cc(C(=O)N3CCCC(CO)C3)no2)c2ccccc12 (stereo not drawn) 3.56%
CC1CC(C)(C)NC(=S)N1CC(=O)N1CCN(Cc2ccccc2)CC1 (stereo not drawn) -0.71%
Clc1ccc(OCc2nnc(-c3ccccc3Br)o2)cc1 11.5%
COc1ccc(-c2nc(CN3CCC(C(=O)N4CCc5ccccc54)CC3)c(C)o2)cc1OC 0.12%
COc1ccc(-c2nn(-c3ccccc3)cc2C2CC(c3cccs3)=NN2C(=O)CCCC(=O)O)cc1 (stereo not drawn) 6.41%
O=C(O)CCC(=O)N1N=C(c2cccs2)CC1c1cn(-c2ccccc2)nc1-c1ccccc1 (stereo not drawn) 1.96%
